# Pf growth 96h: P. falciparum growth inhibition at 96 hours; P. falciparum luciferase reporter growth, 96 h; Potency, µM (top dose mostly 28.7 µM), without a hit: top-dose activity change, negative = inhibition, usual class: inhibitors; actives 6.9% (n = 320,000); AID 504834
#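 Compounds incubated with erythrocytes infected by luciferase-expressing P. falciparum (2% hematocrit, 0.05% parasitemia final) for 96 hours, 37 C in 5% CO2. Growth inhibition scored as decreased luciferase luminescence.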
# Pf growth 48h: inhibits P. falciparum growth in the first generation, 48 h; P. falciparum luciferase growth in erythrocytes, 48 h; Potency, µM (doses to about 28.7 µM), for inactives: at the highest dose activity change, negative = inhibition, usual class: inhibitors; actives 5.9% (n = 310,000)
#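 Parasite viability was followed by luminescence of a genomically integrated firefly luciferase. Cultures held 0.1% parasitemia at 2% hematocrit (final), incubated under 5% CO2 at 37 C.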
# HCV inh: HCV inhibition | Huh7.5.1 HCVcc-Cre infection, luciferase reporter, 44 h | Potency, µM (highest dose often 41.8 µM), inactives show top-dose activity change, negative = inhibition, most hits filed as inhibitors | actives 3.4% (n = 340,000)
#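 1,000 cells/well; 4 h culture; + compound; + HCVcc-Cre (~0.5 moi); 44 h; luciferase substrate, RT 15 min; read 15 sec.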
# AMA1 RON2 block: disrupts binding of P. falciparum AMA1 to RON2; Potency, µM (doses to about 58.2 µM), inactives show at the top dose activity change, negative = inhibition, most hits filed as inhibitors; AID 720542; actives 0.2% (n = 360,000); AlphaScreen AMA1-biotinylated RON2 peptide binding;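 further: 0% = vehicle wells and -100% = peptide control; nearly all actives have a fitted effect of over 45% in size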
#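 AMA1 (3D7) with his tag at 25 nM final met compounds first, then biotinylated RON2 peptide at 25 nM; detection used donor plus acceptor beads, 10 µg/mL apiece, read by AlphaScreen after 30 min at room temperature.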
# Active calls of the source: *; ? = inconclusive; nt = no result given; [ ] = dose if it differs, or a comment. An excerpt weighted towards active compounds, which were near 11% of everything screened. The call rests on the fitted dose curve; in most records, active means well fitted curve in the direction sought with a large enough effect; inconclusive means small, poorly fitted or top-dose-only effect, or another doubt; inactive means no such curve, though single readings can be large; an effect the other way counts as inactive or inconclusive. Unless noted, on the % scale 0 is the no-effect control and ±100 the full control effect; potency means the concentration at half of the fitted maximal effect.
SMILES,Pf growth 96h,Pf growth 48h,HCV inh,AMA1 RON2 block
CCC(=Nc1ccc(OC)cc1OC)c1c(O)n(C2CCCCC2)c(=O)[nH]c1=O,?,7.38µM*,?,-18.1%
O=C(NCc1cccnc1)NC1(C(F)(F)F)Oc2ccc(Cl)cc2O1 (stereo unspecified),?,?,10µM*,39.1%
CC(=O)C1=C(C)NC(SCC(=O)c2ccc(Cl)cc2Cl)=C(C#N)C1c1ccco1 (stereo unspecified),?,?,2.51µM*,39.7%
NC(=O)CSc1nnc(-c2cccnc2)n1Cc1ccccc1,-1.6%,-13.0%,12.3%,-6.2%
Cc1ccc(C(=O)Sc2cccccc2=O)cc1,2.94µM*,4.15µM*,-10.8%,0.0%
Cc1ccc(-c2nc(NCc3cccnc3)c3ccccc3n2)cc1,75.5%,?,?,8.1%
CCc1cccc2c1NC(=O)[C@]21[C@@H]2C(=O)N(Cc3ccccc3)C(=O)[C@@H]2[C@@H]2CCCN21,-1.9%[5.75 µM],9.28µM*,-5.9%,-11.4%
CC(C)(C)n1nnnc1C(c1ccncc1)N(Cc1ccccc1)Cc1ccco1 (stereo unspecified),nt,13.1µM*,-13.8%,30.2%
CN(C)S(=O)(=O)c1cc(NC(=O)C2=COCCO2)ccc1Cl,11.7µM*,-16.1%,23.1%,-0.5%
COc1ccc(-c2nc(C#N)c(N3CCCCC3)o2)cc1,20.6%,19.4%,-1.3%,?
COc1ccc(N2CC(C)Cn3c2nc2c3c(=O)n(Cc3ccccc3)c(=O)n2C)c(OC)c1 (stereo unspecified),8.28µM*,?,?,7.8%
OCCC1CN(CC#Cc2ccccc2)CCN1Cc1ccccc1F (stereo unspecified),11.7µM*,-11.2%,20.3%,-9.7%
Cc1c(N=C2SCC(=O)N2/N=C/c2ccccc2)c(=O)n(-c2ccccc2)n1C,41.5%,13.8%,-0.6%,-2.6%
CC1(C)N(O)C2CCCCC2N1O (stereo unspecified),?,0.037µM*,20.4%,25.8%
Cc1ccc(Sc2ccc(S(=O)(=O)Nc3ccc(CC(=O)O)cc3)cc2)cc1C,-26.5%,?,-1.7%,0.4%
C[C@H](CO)N1C[C@H](C)[C@@H](CN(C)Cc2ccc(-c3ccccc3)cc2)Oc2c(NC(=O)c3ccncc3)cccc2C1=O,nt,nt,10µM*,-22.7%
Cc1nc(-c2ccc(NC(=O)c3ccccc3Br)cc2)cs1,52.1%,85.7%,?,-21.5%
Cc1ccc(CNc2nc(N)c([N+](=O)[O-])c(NCCO)n2)cc1,8.28µM*,?,?,-2.3%
COC(=O)[C@]12CCCCC=C1N(Cc1ccc3c(c1)OCO3)C(=O)[C@H](CC(=O)N1CCSCC1)C2,nt,nt,nt,-15.4%
CN(C)c1ccc(N2C(=O)CSC2=S)cc1,5.22µM*,7.8%,7.9%,-22.6%
O=C1NC[C@H](Cc2ccccc2)N(C[C@@H]2CCCN2C[C@H](Cc2ccccc2)N2C[C@H](Cc3ccccc3)N(CCc3ccccc3)C(=O)C2=O)C1=O,nt,nt,nt,0.0%
COc1ccc(S(=O)(=O)N(C)C[C@H]2Oc3c(NC(=O)c4ccncc4)cccc3C(=O)N([C@H](C)CO)C[C@@H]2C)cc1,nt,nt,7.1%,0.0%
Cc1cc(C)nc(N2CCCC(C(=O)NCCC3=CCCCC3)C2)n1 (stereo unspecified),38.9%,-3.7%,nt,-2.4%
CCOc1ccc(N2C(=O)CC(N(Cc3ccco3)C(=O)CCC(=O)O)C2=O)cc1 (stereo unspecified),?,-17.9%,26.6%,10.1%
c1ccc(Nc2nnc(SCc3cccc4ccccc34)s2)cc1,8.28µM*,nt,?,-1.0%
SMILES,Pf growth 96h,Pf growth 48h,HCV inh,AMA1 RON2 block
Cn1nnc(NC(=O)c2ccccc2)n1,13.1µM*,31.9%,7.4%,10.7%
Cc1cnc(C(=O)Nc2cccc(-c3nnc4n3CCCCC4)c2)cn1,?,23.3%,3.4%,0.0%
O=C(Nc1ccc(Oc2cccnc2)cc1)C1CCN(Cc2ccccc2)CC1,?,?,-27.3%,-8.7%
Cc1nc(N2CCN(C(=O)c3ccco3)CC2)c2c3c(sc2n1)CCCC3,?,?,2.82µM*,-10.9%
CCOC(=O)c1sc2nc(N3CCOCC3)c3c(c2c1N)CCCC3,1.04µM*,28.3%,?,4.8%
Cc1cc(C)nc(SCc2nnc(SCC#N)n2-c2cccc(Cl)c2)n1,?,7.38µM*,?,1.9%
Cc1ccc(S(=O)(=O)N(CC(=O)Nc2cccc(N(C)S(C)(=O)=O)c2)c2ccc(Cl)c(Cl)c2)cc1,?,13.1µM*,?,-6.0%
O=C(Nc1ccc2c(c1)CCCN2C(=O)c1cccs1)c1cccc(F)c1,19.4%,17.1%,?,52.3%
COc1ccc(-c2c(C#N)c(SCC(=O)c3cc4ccccc4oc3=O)nc(C)c2C(=O)Nc2ccccc2)cc1,11.7µM*,?,?,57.7%
O=C(CSc1nnc2c(n1)[nH]c1ccccc12)Nc1ccc2c(c1)OCO2,nt,4.5%,?,-3.6%
O=C(Nc1ccc(Cl)cc1)N1CC1,nt,nt,?,-8.5%
O=C(Nc1cccc(C(F)(F)F)c1)c1ccco1,-15.4%,-2.2%,10µM*,7.1%
Cc1cc(C)c(S(=O)(=O)c2c(C)cccc2C)c(OCC(C)C)n1,11.7µM*,11.7µM*,?,23.2%
COc1ccc(C)cc1COC(=O)c1[nH]c(C)c(C(C)=O)c1C,11.7µM*,?,?,-8.1%
Cc1nonc1CN(C)C(=O)CC1C(=O)NCCN1Cc1c(F)cccc1Cl (stereo unspecified),0.2%,16.7%,2.5%,-5.9%
O=C(Nc1ccccc1C(F)(F)F)c1cc(-c2ccco2)on1,6.9%,36.3%,-10.8%,21.3%
NC(=O)c1sc2nc(N3CCCCC3)c3c(c2c1N)CCCC3,-4.3%,?,-8.1%,18.2%
CCCCCC(C(=O)O)C(C)CC(=O)NC1CCCCC1 (stereo unspecified),13.1µM*,11.8%,3.6%,8.7%
c1cc(Nc2ncnc3sccc23)cc(-c2nnc3n2CCCCC3)c1,?,?,10µM*,-8.5%
Cc1nc(N2CCN(C)CC2)c2c3c(sc2n1)CCCC3,2.4%,?,-15.8%,-1.7%
CCOc1cccc(-c2c(C(=O)N/N=C(\C)c3ccccn3)nnn2-c2nonc2N)c1,3.7µM*,?,11.2µM*,-25.7%
Cc1cc(C)c(C#N)c(SCC(=O)c2ccc(Cl)cc2Cl)n1,10.4µM*,13.1µM*,?,?
CC(NC(=O)CNC(=O)C(Cc1ccccc1)NC(=O)OCc1ccccc1)C(N)=O (stereo unspecified),?,18.9%,-4.7%,-17.6%
NS(=O)(=O)c1ccc(NC(=O)CCC(=O)c2ccc(Cl)s2)cc1,26.7%,-15.2%,8.4%,9.1%
Cc1ccc(-c2cc(C(=O)NCCCN3CCCC3)c3ccccc3n2)cc1C,?,5.22µM*,22.4µM*,-5.2%
SMILES,Pf growth 96h,Pf growth 48h,HCV inh,AMA1 RON2 block
COc1cccc(CN2CC(C(=O)N(C)Cc3ccnc4ccccc34)CCC2=O)c1 (stereo unspecified),?,-0.7%,3.7%,0.2%
Cc1ccc(NC(=O)C2CCCN(c3nccc(C)n3)C2)c(C)c1 (stereo unspecified),3.1%,-0.6%,20.5%,8.8%
FC(F)(F)c1nc(-c2ccncc2)ncc1-c1nnnn1-c1ccccc1,?,?,-12.9%,6.8%
CN(C)/C=C1\N=C(c2ccccc2)OC1=O,34.5%,27.4%,?,13.6%
N#CC(C#N)=C1C=CC=CN1/C(=C\c1ccco1)C(=O)c1ccccc1,?,?,?,-17.4%
Cc1cc(OCCN2CC2)c2ccccc2n1,10.4µM*,13.1µM*,nt,nt
CC(=O)N(CCc1cccc(C)c1)Cc1cc2ccc(C)cc2[nH]c1=O,0.0738µM*,-26.0%,-1.0%,0.0%
CC1(c2ccccc2Br)NC(=O)N(CC(=O)NC2CCCCC2)C1=O (stereo unspecified),11.7µM*,?,13.6%,-3.0%
